# From PubChem
# Compounds with a hit are over-represented: about 4.7% of the library has one in this group of screens.
# CCHF vOTU inh – blocks the CCHF virus ovarian tumor domain protease. CCHFV vOTU protease, Pep-AMC fluorescence. inhibition, % at 11.5 µM. 370,000 tested, 0.55% active. AID 651958; note: 0% = vehicle wells with enzyme and 100% = no enzyme wells
# RecA intein inh – Mtb RecA intein splicing inhibition; cell-free RecA intein splicing, fluorescence; inhibition, % (test concentration not listed); 290,000 tested, 0.75% active; AID 2221; in the data active = inhibition above about 30%;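 note: 0% = vehicle wells and 100% = reference inhibitor control wells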
# GDH-TPI inh – counter-screen for M. tuberculosis FBA inhibitors: GDH-TPI coupled enzymes; GDH-TPI coupled enzyme counterscreen, NADH absorbance; inhibition, % at 4.8 µM; 360,000 tested, 1.2% active;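 note: 0% = DMSO wells and 100% = wells lacking the enzyme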
# VHR inh abs – blocks human VHR1 dual specificity phosphatase; P51452; recombinant VHR phosphatase, pNPP absorbance; inhibition, % at 13.3 µM; 290,000 tested, 0.52% active; AID 1654; in the data active = inhibition above about 50%
# Target sequence (P51452 whole entry, looked up): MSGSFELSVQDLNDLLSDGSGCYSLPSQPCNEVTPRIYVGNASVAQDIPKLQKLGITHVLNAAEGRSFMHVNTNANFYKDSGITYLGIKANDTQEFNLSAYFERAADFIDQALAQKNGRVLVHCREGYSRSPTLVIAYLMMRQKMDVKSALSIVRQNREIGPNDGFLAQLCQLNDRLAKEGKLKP
# Mtb FBA inh – inhibitors of M. tuberculosis fructose-bisphosphate aldolase; P9WQA3; purified M. tuberculosis FBA, fluorescence read-out; inhibition, % at 1 µM; 360,000 tested, 2.3% active; AID 588726; in the data active = inhibition above about 27%;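 note: 0% = vehicle and 100% = reference inhibitor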
# Target sequence (P9WQA3 whole entry, looked up): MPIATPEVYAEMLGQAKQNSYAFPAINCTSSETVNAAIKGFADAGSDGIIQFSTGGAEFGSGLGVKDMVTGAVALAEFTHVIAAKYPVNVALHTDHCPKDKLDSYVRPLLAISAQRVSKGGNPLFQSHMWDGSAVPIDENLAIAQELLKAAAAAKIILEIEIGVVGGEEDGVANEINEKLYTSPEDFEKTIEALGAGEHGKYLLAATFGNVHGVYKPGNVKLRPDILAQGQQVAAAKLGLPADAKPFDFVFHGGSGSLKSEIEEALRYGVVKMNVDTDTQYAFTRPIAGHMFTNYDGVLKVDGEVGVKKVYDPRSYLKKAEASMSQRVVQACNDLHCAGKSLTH
# SARS 3CLpro inh – SARS-CoV 3CLpro protease inhibition; recombinant SARS-CoV 3CLpro, quenched FRET peptide cleavage; 290,000 tested, 0.14% active; inhibition, % at 6 µM; AID 1706; P0C6X7; in the data active = inhibition above about 12%
# Starred values were filed as active, the others as inactive; i = inactive; nt = no result given; + = active, no number. Cut-off read from the data, not from the text of the source, unless noted: active = inhibition above about 30%; inactive = the rest.
SMILES,CCHF vOTU inh,RecA intein inh,GDH-TPI inh,VHR inh abs,Mtb FBA inh,SARS 3CLpro inh
CC(C)(C)NC(=O)C(c1ccc(C(F)(F)F)cc1)n1c(=O)c(-c2cc3ccccc3[nH]2)nc2ccccc21 (stereo unspecified),1,nt,nt,nt,nt,nt
O=C(NCc1ccco1)c1cnc2sccn2c1=O,6,-3,33*,32,1,-6
CCOC(=O)c1ccc(NC(=O)c2ncn3c2C(=O)N[C@H](C)C3)cc1,8,nt,3,nt,0,nt
O=C(NCc1ccco1)c1ccccc1O,-9,-2,-6,17,10,-1
O=C(O)CP(=O)(O)c1ccc(Cl)cc1,15,-4,1,51*,2,7
Cc1csc(NC(=O)CSc2nc(C(C)C)nc3ccccc23)n1,7,16,1,11,1,-3
CC(=O)O[C@@H]1C[C@H]2C(C)(C)C(=O)C=C[C@]2(C)[C@H]2CC[C@@]3(C)[C@H](c4ccoc4)OC(=O)[C@H]4O[C@]43[C@@]21C,9,42*,3,-3,3,0
CCN(C(=O)[C@@H](C1CC1)[C@@H](O)c1ccc(Cl)cc1)c1ccccc1,5,nt,nt,nt,nt,nt
O=C1NC[C@@H](CCCCN2C[C@H](Cc3ccc(O)cc3)N(CCc3ccc(O)cc3)C(=O)C2=O)N(CCc2ccccc2)C1=O,1,nt,nt,nt,nt,nt
CCNc1ncnc2[nH]ncc12,-14,nt,9,nt,6,nt
CCOC(=O)c1c(NC(=O)C2C3CCC(O3)C2C(=O)O)sc2c1CCC(CC)C2 (stereo unspecified),3,0,5,38,10,0
Nc1nnc(CC(=O)N/N=C/c2ccc(-c3ccc(F)cc3)o2)s1,7,3,21,0,2,0
COCCNC(=S)N/N=C(\C)c1ccccc1O,12,0,31*,-7,1,2
CSc1ccccc1OCc1cc(C(=O)NC2CCOC(C)(C)C2)no1 (stereo unspecified),-2,2,0,23,0,1
O=C(C1CC1)N1N=C(C2CCCCC2)CC1(O)C(F)(F)F (stereo unspecified),15,-1,-3,9,3,2
CC(=O)N1c2ccc(S(=O)(=O)N3CCCCC3)cc2CC1C(=O)NCc1ccccc1C (stereo unspecified),15,-1,13,52*,3,-4
CCOc1ccccc1OCCCC(=O)Nc1ccc(Cl)c(S(=O)(=O)N2CCOCC2)c1,-6,nt,5,nt,-4,nt
Cc1c(CCC(=O)O)c(=O)oc2cc3oc4c(c3cc12)CCCC4,-17,-4,11,-1,5,1
COc1ccc(CCNC(=O)c2ccc3c(c2)N(Cc2ccc(F)cc2)CCS3)c(OC)c1,5,-2,8,11,23,4
C[C@@H]1CN([C@H](C)CO)S(=O)(=O)c2ccc(Br)cc2O[C@@H]1CN(C)C(=O)NC1CCCC1,-1,nt,-1,nt,-1,nt
COc1ccc(-n2c(SCC(=O)Nc3ccc(Oc4ccccc4)cc3)nnc2-c2ccc(C)cc2)cc1,3,nt,nt,nt,nt,nt
CC(=O)c1ccc(N2CCN(C(=O)C3CCN(S(=O)(=O)c4cccs4)CC3)CC2)cc1,22,-1,24,11,1,2
C=CCCC1CN(Cc2ccc(OC)cc2)S(=O)(=O)c2c(cccc2N2CCCC2)O1 (stereo unspecified),11,nt,nt,nt,nt,nt
COc1cccc(-n2c(N)c(C(=O)Nc3c(C)n(C)n(-c4ccccc4)c3=O)c3nc4ccccc4nc32)c1,1,nt,37*,25,10,4
O=c1c2ccccc2n(CC(O)CN2CCCCC2)c2ccccc12 (stereo unspecified),-125,i,4,21,109*,1
SMILES,CCHF vOTU inh,RecA intein inh,GDH-TPI inh,VHR inh abs,Mtb FBA inh,SARS 3CLpro inh
COc1ccc2cc3cc(C(=O)NCCN4CCc5ccccc5C4)oc3nc2c1,nt,nt,38*,13,188*,3
CC(=O)c1ccccc1C(=O)N1CCCC(C(=O)c2ccc(C(F)(F)F)cc2)C1 (stereo unspecified),7,-3,0,17,5,-1
CCCCCCN1C[C@H](n2cc(COC(=O)c3ccccc3)nn2)[C@@H](O)C[C@@H]1c1ccc(OC)cc1,10,nt,11,nt,0,nt
CCC12OC(=N)C(C#N)(C1C)C(C#N)(C#N)C(c1ccccc1)O2 (stereo unspecified),-192,-54,17,-4,144*,-1
COc1cc(NC(=O)OCc2ccccc2)c2ncccc2c1,20,nt,8,nt,4,nt
CCOC(=O)c1ccccc1OCc1cc(/C=N/NC(=O)c2ccncc2)ccc1OC,4,-1,38*,13,3,-1
C/C(=N\Nc1ccccn1)c1ccc(C(C)C)cc1,-2,2,8,15,3,5
OCCN1CCN(c2ncnc3c2sc2nc(N4CCOCC4)c4c(c23)CCC4)CC1,1,-1,44*,32,20,-10
CCCc1cc(=O)oc2c3c(cc(OCC(=O)N4CCC[C@H]4C(=O)O)c12)OC(C)(C)CC3,-175,-2,25,29,+,1
COC(=O)C1=CN(CC2CCCO2)C=C(C(=O)OC)C1c1ccccc1C(F)(F)F (stereo unspecified),-88,nt,6,6,158*,1
C=CCOc1ccc(/C=N/n2nnnc2N)cc1OC,2,1,25,nt,5,nt
O=C(c1ccc(Br)o1)N1CCN(C23CC4CC(CC(C4)C2)C3)CC1,-1,0,-7,56*,-1,-1
COc1ccc(Cc2c(-c3ccc(C)cc3)nc3cc(C)c(Br)c(C)n23)c(C)c1,-1,nt,nt,nt,5,nt
COc1ccc(N)c2c1C(=O)c1ccccc1C2=O,-8,12,12,-2,-2,0
CC(=O)Nc1cccc(-c2cc3c(c4c2ccn4C)C2CCC3O2)c1 (stereo unspecified),-44,nt,nt,nt,161*,nt
CC1CCCCN1S(=O)(=O)c1cc2c(=O)nc3ccccn3c2cc1Cl (stereo unspecified),3,nt,nt,nt,nt,nt
Cc1cccc(NC(=O)CNC(=O)c2ccc(S(=O)(=O)NCc3ccco3)cc2)c1C,-5,nt,-4,nt,2,nt
Cn1cnc(S(=O)(=O)N2CCN(c3cccc(Cl)c3)CC2)c1,6,-1,11,-17,-4,8
CCNc1nc(C)cc(COC)c1C#N,-76,-2,19,17,127*,-2
COCCNC(=O)c1c(N)n(-c2cccc(C)c2)c2nc3ccccc3nc12,-123,-406,-1,8,183*,2
Cc1ccc(NS(=O)(=O)c2c(C)noc2C)cc1,0,-2,-15,12,1,3
COCCN(CC1CCCN(C2Cc3ccccc3C2)C1)C(=O)CCC(F)(F)F (stereo unspecified),5,3,-2,44,-1,-1
CCN(C)c1ccc(/C=N\n2nnnc2N)cc1,-23,-124,23,32,28*,4
Cc1cc(=O)oc2cc(OC(C)C(=O)N3CCOCC3)c(Cl)cc12 (stereo unspecified),-8,nt,28,nt,24,nt
Cc1ccc(S(=O)(=O)N(C)C)cc1NC(=S)NC12CC3CC(CC(C3)C1)C2,4,7,2,-17,+,2
CCn1c(SCC(=O)Nc2oc(C)c3c(C)n[nH]c(=O)c23)nnc1-c1ccco1,-8,nt,14,nt,2,nt
